PKM2 activator – increases activity of human pyruvate kinase M2; P14618; purified PKM2, Kinase-Glo ATP luminescence, activation; response scale: 0% is enzyme alone, no compound; Potency, µM (doses to about 57.5 µM), inactives show at the top dose activation, most hits filed as activators; hit rate 0.34% among 260,000; AID 1631; also: potency is read from the fitted curve at half-maximal effect; % is scaled to controls: 0 for no effect and ±100 for the full control effect; nearly all actives have a fitted effect of over 55% in size
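hPK-M2, >95% pure; 0.1 mM ADP / 0.5 mM PEP final; imidazole pH7.2 buffer w/ 7 mM MgCl2, 50 mM KCl; 1 h RT; Kinase-Glo lum. Intermediate enzyme activity for dual inhibitor/activator qHTS.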
Rango-impB inh – inhibitors of Rango-importin beta complex formation. Potency, µM (top dose mostly 92.2 µM), for the others: top-dose inhibition of complex formation. hit rate 0.031% among 340,000. Rango CFP/YFP FRET sensor + importin beta, 45 min; calls by dose curve;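 also: potency is read from the fitted curve at half-maximal effect; 0% = DMSO wells and 100% = buffer wells lacking importin beta; nearly all actives have a fitted effect of over 15% in size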
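FRET biosensor Rango (snurportin 1 IBB between N-terminal EYFP and C-terminal Cerulean), 50 nM in PBS/1 mM DTT/0.02% Tween-20/0.1% BSA, preincubated 5 min RT with compound; 0.125 microM importin beta added, 45 min RT, CFP/YFP FRET ratio read.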
A-T KAP1 phos – potential ataxia-telangiectasia treatment. F2112 A-T fibroblasts, KAP-1 phosphorylation AlphaLISA; neocarzinostatin DNA damage 30 min before lysis. AID 485349. Potency, µM (doses to about 57.5 µM), without a hit: top-dose activation, actives largely listed as activators. hit rate 0.19% among 320,000; also: potency is read from the fitted curve at half-maximal effect; % of control where 0% means no effect; nearly all actives have a fitted effect of over 45% in size
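hTERT-immortalized A-T patient fibroblasts (F2112), 500 cells/well in OPTI-MEM, 1% FBS, got compounds for 60 min, then NCS for 30 min at 37C. Lysates were then assayed for phospho-KAP-1 by AlphaLISA (anti-pKAP1 donor, anti-KAP1 acceptor beads), 6 hr at 25C.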
IL2 activator – IL-2 activation; hit rate 0.065% among 360,000; activation, % (series mostly up to about 46 µM); IL-2 activation reporter assay, cell-based qHTS; stimulated with anti-CD3/CD4/CD28 beads; in transgenic mouse T cells; in the data active = activation above about 50%; also: 0% is about no effect
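Unstimulated transgenic mouse T cells, 750 per well, received compound and, after 60 minutes, anti-CD3/anti-CD4 bead plus anti-CD28 stimulation. EGFP and DsRed were quantified after 18 hours.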
Rango release inh – inhibition of RanGTP-driven Rango-importin beta dissociation | Biochemical FRET Rango-importin beta, RanGTP-induced dissociation | Potency, µM (titrated, usually from 46.1 µM), inactives show at the highest dose activity change, negative = inhibition | hit rate 0.071% among 340,000 | AID 540253; calls by dose curve; also: potency is read from the fitted curve at half-maximal effect; % of control where 0% means no effect; nearly all actives have a fitted effect of over 45% in size
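Rango/importin beta premix (0.1/0.25 uM final), PBS + 1 mM DTT + 0.02% Tween-20 + 0.1% BSA; cpd 5 min RT; FRET pre-read; + RanGTP-RCC1 (0.6 uM Ran, 2 mM GTP, 0.2 uM RCC1); 45 min RT; FRET post-read, ex 430, em 486/530 nm.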
HeLa viability – HeLa cytotoxicity, CellTiter-Glo readout. shares compounds with PKM2 activator. HeLa viability, CellTiter-Glo ATP luminescence, 24 h. activity change, negative = cytotoxicity, % at 57.5 µM. 230 tested, under 10 active; also: % of control where 0% means no effect
* hit, by the source's call; / = no result given. Compounds with a hit are over-represented: about 0.59% of the library has one in this group of screens. Unless noted, calls follow the shape of the dose curve; as a rule, active = well fitted curve in the direction sought with a large enough effect; inconclusive = small, poorly fitted or top-dose-only effect, or another doubt; inactive = no such curve, though single readings can be large; an effect the other way counts as inactive or inconclusive.

SMILES	PKM2 activator	Rango-impB inh	A-T KAP1 phos	IL2 activator	Rango release inh	HeLa viability
O=S(=O)(NCCCCCNS(=O)(=O)c1c(F)cccc1F)c1ccc2c(c1)OCCO2	/	-1%	4%	0	-3%	-2
S=C(c1ccc(-c2ccc(Cl)cc2Cl)o1)N1CCCC1	8.9µM*	-1%	10%	1	-7%	5
COc1ccc(C(=O)NCCN2C(=O)S/C(=C\c3cccnc3)C2=O)cc1[N+](=O)[O-]	3.5µM*	-1%	1%	0	15%	-9
CC(NC(=O)CN1C(=O)NC2(CCCCCC2)C1=O)c1ccccc1Cl (stereo unspecified)	/	4%	7%	0	7%	/
CC(C)(C)c1ccccc1OCC(=O)NCCC(=O)O	-3%	0%	/	-2	41%	/
O=C(c1cccs1)N1N=C(c2ccccc2)CC1c1ccccc1O (stereo unspecified)	4%	-1%	9%	0	9%	/

Screening data from PubChem.
